Target: Metabotropic glutamate receptor 4 (Homo sapiens) (UniProt Q14833)
Experiment: agonist response potentiation at mGlu4 receptor – cell-based, GIRK thallium flux, mechanism study for group III mGlu PAM project, late-stage follow-up (AID 743466)
Details: mGlu4/GIRK cells, glutamate CRC fold shift, at 10 µM, stronger effect = higher value

Metabotropic glutamate receptor 4 (Homo sapiens), sequence (Q14833 whole entry, looked up): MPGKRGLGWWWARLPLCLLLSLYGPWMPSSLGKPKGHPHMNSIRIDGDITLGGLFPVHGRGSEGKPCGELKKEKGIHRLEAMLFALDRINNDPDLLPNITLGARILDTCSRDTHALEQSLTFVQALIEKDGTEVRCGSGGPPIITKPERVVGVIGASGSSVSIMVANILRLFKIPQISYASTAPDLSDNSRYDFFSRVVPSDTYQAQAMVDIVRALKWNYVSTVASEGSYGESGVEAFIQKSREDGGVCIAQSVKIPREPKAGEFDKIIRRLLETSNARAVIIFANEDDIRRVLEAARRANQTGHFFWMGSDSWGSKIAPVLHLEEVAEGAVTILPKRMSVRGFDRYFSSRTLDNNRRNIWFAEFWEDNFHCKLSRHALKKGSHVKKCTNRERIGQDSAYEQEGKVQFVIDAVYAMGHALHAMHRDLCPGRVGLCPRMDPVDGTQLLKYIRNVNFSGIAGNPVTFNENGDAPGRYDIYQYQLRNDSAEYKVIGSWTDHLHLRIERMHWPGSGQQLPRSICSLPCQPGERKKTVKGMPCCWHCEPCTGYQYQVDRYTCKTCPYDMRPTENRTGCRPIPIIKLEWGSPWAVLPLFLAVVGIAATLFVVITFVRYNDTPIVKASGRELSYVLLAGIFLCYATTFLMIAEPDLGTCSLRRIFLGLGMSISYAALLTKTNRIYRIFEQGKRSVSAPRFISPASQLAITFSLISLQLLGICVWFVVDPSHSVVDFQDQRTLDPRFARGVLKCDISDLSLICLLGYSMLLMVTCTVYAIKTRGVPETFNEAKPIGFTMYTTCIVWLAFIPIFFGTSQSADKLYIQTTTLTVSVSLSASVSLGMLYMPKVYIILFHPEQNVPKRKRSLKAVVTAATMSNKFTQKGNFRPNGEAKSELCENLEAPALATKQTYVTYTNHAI

Which fold shift does the source give for COC(=O)c1ccc(-n2c(C)cc(C(=O)CSc3ccc(NC(C)=O)cc3)c2C)cc1 here?
Its fold shift is 1.84.
